These results are taken from ChEMBL document CHEMBL2218924, “A broad activity screen in support of a chemogenomic map for kinase signalling research and drug discovery” (Biochem J, 2013).

Assay [1] concerns the target Tyrosine-protein kinase SYK (Homo sapiens) (UniProt P43405). The following applies: at 10 µM.
Assay [2] addresses T1, Serine/threonine-protein kinase TAO1 (Homo sapiens) (UniProt Q7L7X3).
T1 sequence (whole entry): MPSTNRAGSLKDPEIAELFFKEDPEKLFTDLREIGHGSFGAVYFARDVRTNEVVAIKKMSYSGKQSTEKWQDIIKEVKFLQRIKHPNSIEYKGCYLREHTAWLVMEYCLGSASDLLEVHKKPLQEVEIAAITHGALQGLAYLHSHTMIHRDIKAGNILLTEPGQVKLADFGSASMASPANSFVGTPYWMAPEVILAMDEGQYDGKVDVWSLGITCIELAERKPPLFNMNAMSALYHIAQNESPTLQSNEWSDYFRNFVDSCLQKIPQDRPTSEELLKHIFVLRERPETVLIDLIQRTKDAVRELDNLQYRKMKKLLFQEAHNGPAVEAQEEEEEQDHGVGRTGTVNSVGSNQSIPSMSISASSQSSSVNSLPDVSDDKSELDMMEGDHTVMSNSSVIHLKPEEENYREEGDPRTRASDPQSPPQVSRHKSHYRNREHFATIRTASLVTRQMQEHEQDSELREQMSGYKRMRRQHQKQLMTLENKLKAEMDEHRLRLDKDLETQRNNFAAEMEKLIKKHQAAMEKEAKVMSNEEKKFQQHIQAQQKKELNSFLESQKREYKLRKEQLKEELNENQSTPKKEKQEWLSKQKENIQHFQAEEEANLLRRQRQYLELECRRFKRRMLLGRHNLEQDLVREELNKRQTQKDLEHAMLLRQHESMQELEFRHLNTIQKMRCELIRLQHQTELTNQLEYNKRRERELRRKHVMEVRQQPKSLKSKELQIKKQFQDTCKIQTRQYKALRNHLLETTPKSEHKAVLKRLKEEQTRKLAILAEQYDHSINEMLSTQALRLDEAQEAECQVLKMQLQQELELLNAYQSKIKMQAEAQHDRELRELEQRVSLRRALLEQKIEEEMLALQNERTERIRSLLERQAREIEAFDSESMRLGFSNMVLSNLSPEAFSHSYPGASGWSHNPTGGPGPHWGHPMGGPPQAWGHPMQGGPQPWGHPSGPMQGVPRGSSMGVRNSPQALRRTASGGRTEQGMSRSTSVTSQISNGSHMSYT
To be noted: at 10 µM.

In assay [3] the target is T2, Serine/threonine-protein kinase TAO3 (Homo sapiens) (UniProt Q9H2K8).
T2 sequence (whole entry): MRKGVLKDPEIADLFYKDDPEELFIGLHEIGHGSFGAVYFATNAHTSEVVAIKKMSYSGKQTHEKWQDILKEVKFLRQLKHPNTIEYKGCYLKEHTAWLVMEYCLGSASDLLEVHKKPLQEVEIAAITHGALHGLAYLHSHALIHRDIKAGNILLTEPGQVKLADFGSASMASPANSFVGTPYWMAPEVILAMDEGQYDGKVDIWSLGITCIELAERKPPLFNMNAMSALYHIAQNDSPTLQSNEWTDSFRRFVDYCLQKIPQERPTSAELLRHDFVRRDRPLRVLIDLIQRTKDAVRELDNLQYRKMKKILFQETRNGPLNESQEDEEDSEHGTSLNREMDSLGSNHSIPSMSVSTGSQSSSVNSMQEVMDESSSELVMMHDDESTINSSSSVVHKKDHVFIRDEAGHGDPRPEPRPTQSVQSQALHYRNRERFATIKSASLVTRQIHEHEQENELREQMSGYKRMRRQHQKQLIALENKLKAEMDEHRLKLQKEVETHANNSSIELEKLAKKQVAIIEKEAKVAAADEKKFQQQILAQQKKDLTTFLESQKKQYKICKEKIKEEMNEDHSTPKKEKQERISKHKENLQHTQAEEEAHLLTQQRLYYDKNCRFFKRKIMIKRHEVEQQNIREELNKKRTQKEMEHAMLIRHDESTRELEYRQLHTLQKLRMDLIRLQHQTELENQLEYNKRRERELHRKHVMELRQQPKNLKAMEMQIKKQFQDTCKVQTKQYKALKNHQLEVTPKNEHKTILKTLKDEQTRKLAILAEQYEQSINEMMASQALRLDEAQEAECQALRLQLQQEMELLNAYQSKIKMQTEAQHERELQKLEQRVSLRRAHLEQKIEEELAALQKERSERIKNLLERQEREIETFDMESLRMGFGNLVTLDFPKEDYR
To be noted: at 10 µM.

In assay [4] the target is T3, Serine/threonine-protein kinase TBK1 (Homo sapiens) (UniProt Q9UHD2).
T3 sequence (whole entry): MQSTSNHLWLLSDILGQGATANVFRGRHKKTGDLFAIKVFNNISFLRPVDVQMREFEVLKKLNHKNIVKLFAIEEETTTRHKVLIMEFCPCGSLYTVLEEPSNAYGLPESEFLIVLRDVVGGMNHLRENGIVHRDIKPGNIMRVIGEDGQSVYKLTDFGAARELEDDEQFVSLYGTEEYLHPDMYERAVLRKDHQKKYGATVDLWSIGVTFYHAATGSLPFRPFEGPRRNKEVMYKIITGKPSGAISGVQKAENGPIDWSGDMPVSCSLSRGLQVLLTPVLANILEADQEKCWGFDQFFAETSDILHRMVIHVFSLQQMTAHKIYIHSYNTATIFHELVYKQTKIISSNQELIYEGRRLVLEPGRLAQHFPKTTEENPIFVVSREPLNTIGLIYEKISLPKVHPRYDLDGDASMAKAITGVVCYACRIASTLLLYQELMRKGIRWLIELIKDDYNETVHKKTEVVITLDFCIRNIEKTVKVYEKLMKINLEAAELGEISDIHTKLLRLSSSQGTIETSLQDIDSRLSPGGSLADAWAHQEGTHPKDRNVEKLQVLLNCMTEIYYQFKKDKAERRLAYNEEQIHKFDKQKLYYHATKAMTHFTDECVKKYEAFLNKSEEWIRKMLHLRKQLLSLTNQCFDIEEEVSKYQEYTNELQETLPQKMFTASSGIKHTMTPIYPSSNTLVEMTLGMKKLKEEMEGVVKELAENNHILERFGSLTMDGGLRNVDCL
To be noted: at 1 µM.

Assay [5] concerns the target T3, Serine/threonine-protein kinase TBK1 (Homo sapiens). The following applies: at 10 µM.
Assay [6] deals with T4, TGF-beta receptor type-1 (Homo sapiens) (UniProt P36897).
T4 sequence (whole entry): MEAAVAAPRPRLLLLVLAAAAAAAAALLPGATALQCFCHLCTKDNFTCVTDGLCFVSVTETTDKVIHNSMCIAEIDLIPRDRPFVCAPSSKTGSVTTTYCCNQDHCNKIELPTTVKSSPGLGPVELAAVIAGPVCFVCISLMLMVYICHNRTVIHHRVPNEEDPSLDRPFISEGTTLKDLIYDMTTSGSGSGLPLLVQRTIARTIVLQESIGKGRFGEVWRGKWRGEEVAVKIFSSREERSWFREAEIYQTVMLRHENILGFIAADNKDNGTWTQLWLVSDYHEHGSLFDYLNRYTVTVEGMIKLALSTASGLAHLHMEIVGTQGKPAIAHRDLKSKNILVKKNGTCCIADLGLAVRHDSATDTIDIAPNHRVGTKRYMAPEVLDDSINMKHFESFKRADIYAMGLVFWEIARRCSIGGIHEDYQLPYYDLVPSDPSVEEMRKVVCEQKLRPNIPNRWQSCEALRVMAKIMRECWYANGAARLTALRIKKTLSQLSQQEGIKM
The following applies: at 1 µM.

The target of assay [7] is T4, TGF-beta receptor type-1 (Homo sapiens). The following applies: at 10 µM.
Assay [8] concerns the target T1, Serine/threonine-protein kinase TAO1 (Homo sapiens). To be noted: at 1 µM.
Assay [9] has as its target T5, Serine/threonine-protein kinase TAO2 (Homo sapiens) (UniProt Q9UL54).
T5 sequence (whole entry): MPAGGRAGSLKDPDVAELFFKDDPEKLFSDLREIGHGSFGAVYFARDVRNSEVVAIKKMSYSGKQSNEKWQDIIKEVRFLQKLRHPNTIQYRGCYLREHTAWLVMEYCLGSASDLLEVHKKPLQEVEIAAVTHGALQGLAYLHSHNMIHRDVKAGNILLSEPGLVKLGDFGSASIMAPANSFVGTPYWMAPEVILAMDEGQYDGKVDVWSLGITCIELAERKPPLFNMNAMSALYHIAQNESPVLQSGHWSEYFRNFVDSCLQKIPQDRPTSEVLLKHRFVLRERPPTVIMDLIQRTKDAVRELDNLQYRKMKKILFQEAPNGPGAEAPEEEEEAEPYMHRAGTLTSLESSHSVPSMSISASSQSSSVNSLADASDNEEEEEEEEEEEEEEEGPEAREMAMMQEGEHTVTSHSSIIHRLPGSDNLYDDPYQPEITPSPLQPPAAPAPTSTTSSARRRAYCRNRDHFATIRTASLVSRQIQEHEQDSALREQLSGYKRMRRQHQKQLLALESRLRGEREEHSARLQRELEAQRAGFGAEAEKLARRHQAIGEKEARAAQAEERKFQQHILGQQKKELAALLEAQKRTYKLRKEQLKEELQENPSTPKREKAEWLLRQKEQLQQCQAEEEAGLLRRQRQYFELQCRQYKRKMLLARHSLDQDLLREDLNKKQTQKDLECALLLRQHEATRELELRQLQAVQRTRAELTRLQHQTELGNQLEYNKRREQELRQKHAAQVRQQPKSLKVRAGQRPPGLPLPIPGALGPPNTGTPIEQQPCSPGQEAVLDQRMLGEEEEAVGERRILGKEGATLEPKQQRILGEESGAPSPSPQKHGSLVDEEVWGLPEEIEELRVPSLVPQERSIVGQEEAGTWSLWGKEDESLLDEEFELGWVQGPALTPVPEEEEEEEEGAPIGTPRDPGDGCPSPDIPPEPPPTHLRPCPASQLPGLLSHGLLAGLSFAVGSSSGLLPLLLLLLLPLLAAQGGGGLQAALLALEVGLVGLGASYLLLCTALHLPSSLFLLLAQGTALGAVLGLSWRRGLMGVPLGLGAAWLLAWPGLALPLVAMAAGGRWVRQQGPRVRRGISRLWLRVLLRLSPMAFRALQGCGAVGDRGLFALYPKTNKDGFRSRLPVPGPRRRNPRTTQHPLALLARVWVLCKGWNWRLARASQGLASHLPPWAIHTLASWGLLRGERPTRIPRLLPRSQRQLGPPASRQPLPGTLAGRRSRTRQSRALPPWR
The following applies: at 1 µM.

In assay [10] the target is T5, Serine/threonine-protein kinase TAO2 (Homo sapiens). To be noted: at 10 µM.
Assay [11] addresses T2, Serine/threonine-protein kinase TAO3 (Homo sapiens). The following applies: at 1 µM.
Assay [12] has as its target Insulin-like growth factor 1 receptor (Homo sapiens) (UniProt P08069). The following applies: at 1 µM.
The target of assay [13] is Insulin receptor (Homo sapiens) (UniProt P06213). The following applies: at 1 µM.
Sequence of Insulin receptor (Homo sapiens) (P06213 28-758 limits assumed): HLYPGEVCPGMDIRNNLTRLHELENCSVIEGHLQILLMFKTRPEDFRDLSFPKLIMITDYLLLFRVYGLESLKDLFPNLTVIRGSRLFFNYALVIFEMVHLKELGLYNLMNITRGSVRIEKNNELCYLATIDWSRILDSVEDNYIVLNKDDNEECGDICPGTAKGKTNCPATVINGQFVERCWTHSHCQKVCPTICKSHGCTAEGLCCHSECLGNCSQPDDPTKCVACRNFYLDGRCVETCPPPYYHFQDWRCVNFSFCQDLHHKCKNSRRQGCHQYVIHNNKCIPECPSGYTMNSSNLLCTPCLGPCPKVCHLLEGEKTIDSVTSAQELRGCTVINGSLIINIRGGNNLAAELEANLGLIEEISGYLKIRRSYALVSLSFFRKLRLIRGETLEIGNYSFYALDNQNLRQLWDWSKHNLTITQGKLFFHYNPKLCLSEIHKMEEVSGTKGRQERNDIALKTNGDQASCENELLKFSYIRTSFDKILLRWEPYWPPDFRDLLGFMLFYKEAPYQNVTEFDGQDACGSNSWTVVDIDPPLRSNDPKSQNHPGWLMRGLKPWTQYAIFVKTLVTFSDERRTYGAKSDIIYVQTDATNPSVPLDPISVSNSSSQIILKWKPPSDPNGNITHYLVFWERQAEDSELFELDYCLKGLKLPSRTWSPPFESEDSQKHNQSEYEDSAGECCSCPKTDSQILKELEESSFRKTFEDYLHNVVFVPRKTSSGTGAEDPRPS
Sequence of Insulin receptor (Homo sapiens) (P06213 763-1382 limits assumed): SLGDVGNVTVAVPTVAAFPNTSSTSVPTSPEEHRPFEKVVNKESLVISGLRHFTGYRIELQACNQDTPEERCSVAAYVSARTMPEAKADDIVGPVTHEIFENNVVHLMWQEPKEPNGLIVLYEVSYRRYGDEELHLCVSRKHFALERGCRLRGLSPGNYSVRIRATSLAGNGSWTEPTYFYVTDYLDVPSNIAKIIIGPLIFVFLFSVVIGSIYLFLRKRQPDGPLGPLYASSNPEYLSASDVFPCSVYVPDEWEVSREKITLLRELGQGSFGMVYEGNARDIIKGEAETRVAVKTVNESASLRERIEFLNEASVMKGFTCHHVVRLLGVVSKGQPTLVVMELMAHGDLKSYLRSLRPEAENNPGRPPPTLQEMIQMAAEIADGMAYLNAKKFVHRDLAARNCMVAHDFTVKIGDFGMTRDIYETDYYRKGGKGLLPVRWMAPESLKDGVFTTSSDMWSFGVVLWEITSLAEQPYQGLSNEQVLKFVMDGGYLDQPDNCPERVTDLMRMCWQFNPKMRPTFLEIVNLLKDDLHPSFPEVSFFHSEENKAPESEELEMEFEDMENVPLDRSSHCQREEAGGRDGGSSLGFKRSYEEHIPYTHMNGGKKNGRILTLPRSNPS

Sequence of Insulin-like growth factor 1 receptor (Homo sapiens) (P08069 31-736 limits assumed): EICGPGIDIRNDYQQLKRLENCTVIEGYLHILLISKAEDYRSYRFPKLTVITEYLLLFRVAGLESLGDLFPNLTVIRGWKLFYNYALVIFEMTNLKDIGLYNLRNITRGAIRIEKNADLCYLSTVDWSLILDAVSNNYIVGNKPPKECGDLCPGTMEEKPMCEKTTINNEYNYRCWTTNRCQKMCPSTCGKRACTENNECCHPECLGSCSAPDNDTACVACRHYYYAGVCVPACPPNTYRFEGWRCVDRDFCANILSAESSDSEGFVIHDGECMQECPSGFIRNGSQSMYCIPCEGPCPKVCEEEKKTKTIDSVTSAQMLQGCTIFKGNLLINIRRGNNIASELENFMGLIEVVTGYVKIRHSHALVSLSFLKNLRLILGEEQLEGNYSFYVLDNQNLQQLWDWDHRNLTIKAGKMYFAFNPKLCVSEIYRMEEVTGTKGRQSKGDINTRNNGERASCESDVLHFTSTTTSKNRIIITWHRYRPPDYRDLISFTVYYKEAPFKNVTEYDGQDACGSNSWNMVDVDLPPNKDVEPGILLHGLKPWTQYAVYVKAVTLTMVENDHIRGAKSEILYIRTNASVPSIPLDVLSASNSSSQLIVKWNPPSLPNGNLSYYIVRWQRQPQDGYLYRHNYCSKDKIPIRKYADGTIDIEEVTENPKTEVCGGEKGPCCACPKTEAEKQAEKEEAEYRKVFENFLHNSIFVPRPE
Sequence of Insulin-like growth factor 1 receptor (Homo sapiens) (P08069 741-1367 limits assumed): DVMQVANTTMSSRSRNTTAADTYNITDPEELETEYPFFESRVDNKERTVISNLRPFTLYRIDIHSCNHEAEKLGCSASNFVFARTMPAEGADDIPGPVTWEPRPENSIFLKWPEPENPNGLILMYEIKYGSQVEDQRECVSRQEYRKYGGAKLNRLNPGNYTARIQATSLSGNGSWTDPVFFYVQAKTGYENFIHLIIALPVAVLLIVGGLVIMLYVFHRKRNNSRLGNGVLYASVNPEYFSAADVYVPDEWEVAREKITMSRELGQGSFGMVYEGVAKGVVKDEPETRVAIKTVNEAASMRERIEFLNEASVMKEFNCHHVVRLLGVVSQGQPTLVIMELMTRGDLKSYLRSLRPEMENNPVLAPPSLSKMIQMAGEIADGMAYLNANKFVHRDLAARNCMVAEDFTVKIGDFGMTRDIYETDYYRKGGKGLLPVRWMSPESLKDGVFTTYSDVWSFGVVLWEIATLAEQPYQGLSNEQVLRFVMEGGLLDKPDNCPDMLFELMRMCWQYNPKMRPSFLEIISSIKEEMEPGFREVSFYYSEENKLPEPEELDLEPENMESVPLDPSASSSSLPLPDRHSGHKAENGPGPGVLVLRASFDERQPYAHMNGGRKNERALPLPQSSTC

Usually residual activity stands for the signal under treatment as a percentage of the control signal. For `Oc1cccc(-c2nc(N3CCOCC3)c3oc4ncccc4c3n2)c1`, the residual activity worked out at 94% in assay [1]; 94% in assay [2]; 93% in [3]; 82% in assay [4]; 67% in assay [5]; 82% in [6]. The residual activity in assay [7] is 91%.

As to `COc1cc2ncnc(Nc3cccc(Cl)c3)c2cc1OC`, the residual activity came to 71% in assay [1]; 102% in assay [8]; 76% in assay [2]; 113% in assay [9]; 86% in assay [10]; 102% in assay [11]. The residual activity in assay [5] worked out at 59%; in assay [6], 100%; in [7], 103%; in assay [12], 115%; in [13], 110%.

Consider `CCOc1nc(NC(=O)Cc2cc(OC)ccc2OC)cc(N)c1C#N`, for which the residual activity in [4] was 79%; in assay [5] it was 68%.
